PubChem BioAssay AID504336 (NMMLSC, 2011)
Activity calls are given as the source filed them.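 Rule for the calls: active = compounds whose GFP signal falls below 65% of the DMSO control level; inconclusive = fewer than 70 yeast cells counted in the well; inactive = the rest.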

Assay: TOR branch reporter RPL19A-GFP response – cell-based, S. cerevisiae, third cherry pick, flow cytometry, confirmation (AID 504336);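 note: median GFP fluorescence of all gated yeast cells by flow cytometry; ratio of well median fluorescence to plate mean of DMSO wells with DMSO = 100%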
Conditions: S. cerevisiae RPL19A-GFP strain, 3 h, at 10 µM, hits give low values

GFP response relative to DMSO, inactive:
CCOC(=O)CS(=O)(=O)c1nc(-c2ccccc2)cc(C(F)(F)F)n1 93.1%
O=C(O)c1ccc(C=NNC(=O)c2cccc3ccccc23)cc1 97.2%
C=CCNc1ncnc2ccccc12 103%
COc1ccccc1Nc1nc(NCCO)nc(N)c1[N+](=O)[O-] 102%
COC(=O)c1cc(=O)c2cccc(OC)c2[nH]1 101%
O=c1cc(C(F)(F)F)[nH]c2c(OC(F)(F)F)cccc12 101%
Cn1cccc1C(=O)Nc1nc(-c2ccccn2)cs1 102%
CCN(CC)C(=O)Oc1cc(=O)n(C)c2ccccc12 99.8%
OCCNc1ncnc2ccc(Br)cc12 99.8%
C/C(=N\NC(=O)c1cccc2ccccc12)c1cccnc1 98.3%
CNc1cccc2c1C(=O)c1ccccc1C2=O 102%
CCC(=O)Nn1cnc2c(c1=O)C1(CCCCC1)Cc1ccccc1-2 103%
Cc1cccc(N/C=C/C(=O)c2ccc(Cl)cc2)c1 99.6%
CSc1ccccc1OCc1cc(C(=O)N2CCN(C)C(c3ccccc3)C2)no1 (centres undefined) 101%
N#Cc1c(N)nc(N)nc1Nc1ccc(Br)cc1 99.6%
Oc1c(Cl)cc(Cl)c2cccnc12 81.6%
CCN(CC)C(=O)Oc1ccnc2cc(Cl)ccc12 103%
CN1CCN(C(=O)c2cc(COc3ccc(F)cc3Cl)on2)CC1c1ccccc1 (centres undefined) 100%
O=C(O)c1ccc2cccc(O)c2n1 102%
CC(=O)Nc1ccc(-c2nc3ccccc3o2)cc1 99.6%
Cc1ccc(C(=O)/C=C/Nc2cccc(O)c2)cc1 101%
COc1cc(OC)cc(C(=O)Nc2ccc(-c3nc4ccccc4o3)cc2)c1 103%
COc1cccc(N/C=C/C(=O)c2ccc(Cl)cc2)c1 101%
Cc1cccc(Nc2cc(=O)[nH]c(=O)[nH]2)c1 100%
COc1ccccc1-c1cc(C(F)(F)F)nc(S(C)(=O)=O)n1 96.2%
Oc1c(Br)cc(Br)c2cccnc12 88.3%
O=C(N/N=C/c1ccccc1O)c1cccc2ccccc12 97%
OCCN1CCN(c2ncnc3ccc(Br)cc23)CC1 102%
C[n+]1cccc2cccc([O-])c21 98.3%
CCC(C)Nc1nc(N)c([N+](=O)[O-])c(Nc2ccccc2OC)n1 (centres undefined) 105%
CC(C)Nc1ncnc2ccc(Br)cc12 97.8%
Nc1cc(C(=O)O)c(N)c2c1C(=O)c1ccccc1C2=O 98.5%
Cc1ccc(C(=O)Nc2nc(-c3ccccn3)cs2)o1 99.3%
O=C(Nc1ccc(-c2nc3ccccc3o2)cc1)c1cccnc1 101%
CC1=NNC(=O)/C1=C\c1cn(-c2ccccc2)nc1-c1ccc(F)cc1 89.7%
C/C(=C\C(=O)c1ccc(C)cc1)Nc1cccc(O)c1 99.3%
C/C(=C\C(=O)c1ccc(Cl)cc1)Nc1ccc(Br)cc1 100%
O=C(/C=C/Nc1cccc(O)c1)c1ccccc1 98.8%
CC1=CN2C(=N)/C(=C/c3ccc(C)o3)C(=O)N=C2S1 101%
